Fewer than 10 of roughly 59,000 compounds were called active. How the calls were made is not given here. A selection follows.
assay: qHTS Assay for Spectroscopic Profiling in A647 Spectral Region; settings: Compound fluorescence, A647 channel (570/671 nm), Tris buffer; stronger effect = higher value
From the text: NIH Molecular Libraries Screening Centers Network [MLSCN] NIH Chemical Genomics Center [NCGC] […] Occasionally, the artifactual effect may originate from the compounds own spectral or other biophysical properties which generally tend to track its assay concentration. Pre-screening/profiling the library with respect to the compounds spectral properties should help one exclude false positives early on. While the most informative fluorescent profiling data set is obtained by performing a full excitation and emission scan of each well by using a monochromator-based plate reader, such an approach is practical only on a very limited scale as scanning each well requires long time. An alternative approach, applied here, is to perform plate reader scans using selected excitation and emission wavelength pairs to generate a multidimensional relational database that correlates compound concentration and the respective relative fluorescence intensity at a given wavelength set. A standard curve of Alexa 647 (A647) present on each plate as six-point concentration series, was used to compute a normalized fluorescence response, termed dye-equivalent concentration, for each compound at each concentration.
NCGC Assay Protocol Summary: Buffer: 100 mM Tris buffer, pH 8.0 Dye standard plate: The wells in columns 1 through 4 of a Kalypsys polypropylene 1536-well compound plate were filled with standard solutions of fluorophore corresponding to the spectral region of interest. Solutions of A647 were placed in the following wells: AC1, AD1: 3 mM, AC2, AD2: 300 uM, AC3, AD3: 30 uM, AC4, AD4: zero (DMSO), AE1, AF1: 3 uM, AE2, AF2: 900 nM, AE3, AF3: 300 nM, AE4, AF4: zero (DMSO). Assay Steps: Six uL of buffer were dispensed to 1536-well Greiner black plates. Compounds and dye standards (23 nL) were transferred via Kalypsys PinTool. The plates were incubated for 15 min at room temperature, and then read on ViewLux (Perkin-Elmer) High-throughput CCD imager using 570 nm and 671 nm excitation and emission filter set. Keywords: NIH Roadmap, MLSCN, MLI, MLSMR, qHTS, NCGC, A647, A-647, Fluorescent Profiling.

Max dye-equivalent concentration, inactive:
O=c1c(-c2cccs2)nc2cnc(Oc3ccccc3)nc2n1-c1ccccc1 2.8 nM
COc1cc(C2C3C(=O)N(c4ccccc4)C(=O)C3ON2c2ccccc2)ccc1O (stereo unspecified) 30 nM
COc1ccc2oc(=O)c(C(=O)O)cc2c1 1 nM
O=C1N(Cc2ccc3c(c2)OCO3)c2ccccc2C1(O)c1c[nH]c2ccccc12 (stereo unspecified) 1 nM
O=C1CCC(C(=O)Nc2ccc(OC(F)F)cc2)N1 (stereo unspecified) 1 nM
CC(=O)N1CCC2(CCCN(c3ncccn3)C2)CC1 1 nM
Cc1ccccc1Nc1nnc(C)c(=O)[nH]1 45 nM
Cc1ccc(-n2c(N)c(C(=O)N3CCOCC3)sc2=S)c(C)c1 1 nM
CC(=O)OC(C(=O)NC1CCCCC1)c1ccccc1 (stereo unspecified) 30 nM
NC(=O)C1CCN(C(=O)c2ccc(C(F)(F)F)cc2)CC1 1 nM
COc1cccc(Cn2c(=O)c(C)nc3cnc(Oc4ccccc4)nc32)c1 1 nM
Cc1cccc(NC(=O)c2ccccc2NC(=O)C(C)(C)C)n1 39 nM
CCc1ccccc1NC1c2ccccc2C(=O)N1c1cccnc1 (stereo unspecified) 11 nM
CCOC(=O)c1c(C)nc(-c2ccccc2)nc1NC(=O)C(C)C 1 nM
Cc1nc(NCc2ccccc2)c(C(N)=O)c2c1COC(C)(C)C2 37 nM
COc1ccccc1CNC(=O)CCCn1c(=O)c2ccccc2n(CC(=O)NC2CCCC2)c1=O 28 nM
O=C(c1cccs1)N1CCN(C(=O)N2CCOCC2)CC1 9.6 nM
CC1Cc2nc(SCC(=O)Nc3ccccc3F)n(C)c(=O)c2S1 (stereo unspecified) 1 nM
COc1ccc2nccc(C(=O)O)c2c1 1 nM
CCn1c(=N)c(S(=O)(=O)c2ccc(F)cc2)cc2c(=O)n3ccccc3nc21 1.8 nM
O=C(CCCN1C(=O)CSc2ncccc21)N1CCN(c2cccc(C(F)(F)F)c2)CC1 6.4 nM
COc1ccc(C(=O)Nc2cccnc2)cc1C(=O)Nc1cccnc1 1.5 nM
OCCCN1c2ccccc2Nc2nnc(-c3ccccc3)cc21 20 nM
CCOC(=O)c1[nH]cnc1C(=O)NC1CCCCC1 1 nM
ClC(Cl)(Cl)C(N1CCN(c2ccccc2)CC1)N1CCN(c2ccccc2)CC1 1 nM
CN(Cc1ccco1)c1cc(-c2ccccc2C(F)(F)F)ncn1 1 nM
CC(=O)Oc1cccc(N2C(=O)CC(Nc3ccc(N4CCOCC4)cc3)C2=O)c1 (stereo unspecified) 1 nM
Cn1c(=O)[nH]c(=O)c2c1nc(N(CCO)Cc1ccccc1)n2Cc1ccccc1Cl 78 nM
Cn1cccc1C(=O)N1CCC2(CC1)CN(c1cccc(-c3ccccc3)c1)C2 18 nM
CCCCn1c(=S)[nH]c2ncccc2c1=O 1 nM
CC1(C)SC2c3ccccc3C(=O)N2[C@@H]1C(=O)NCc1ccco1 (stereo partly specified) 1 nM
O=C(O)CN1C(=O)CC(Cc2ccccc2)C1=O (stereo unspecified) 1 nM
O=C(Cc1c(F)cccc1Cl)N1CCN(C(=O)c2ccco2)CC1 7.2 nM
CCCn1c(=O)c2[nH]c(-c3ccc(OCC(=O)NCCN)cc3)nc2n(CCC)c1=O 50 nM
O=c1[nH]c(=O)c2nc3ccccc3nc2[nH]1 49 nM
Cc1nc2nc3c(cn2n1)C(=O)CC(c1ccccc1)C3 (stereo unspecified) 28 nM
CSCC[C@H](NC(=O)NCc1cccs1)C(=O)O 3.7 nM
CN(C(=O)COc1nnc(-c2cccs2)c(-c2cccs2)n1)c1ccccc1 1 nM
Cc1cc(N2C(=O)C(=O)/C(=C(/O)c3ccccc3)C2c2cccc(Br)c2)no1 (stereo unspecified) 1.8 nM
C/C(N)=C(\C#N)C(=O)NCCc1ccccn1 39 nM
CCc1nnc(NC(=O)c2nc3nccc(C)n3n2)s1 18 nM
N#Cc1ccc(CSc2nnc(-c3ccccn3)n2-c2ccc(Cl)cc2)cc1 2.1 nM
Clc1ccc(C=Nc2ccc3c(c2)Cc2ccccc2-3)c(Cl)c1 3.2 nM
CN(C)CCCNC(=O)c1ccc2[nH]c3ccccc3c2c1 3 nM
CC(C)CSC[C@@H]1O[C@H](n2cnc3c(N)nccc32)[C@H](O)[C@@H]1O 13 nM
Cc1ccccc1Nc1nc(N)nc(CN2CCN(c3ccccn3)CC2)n1 44 nM
COc1ccc(C(c2nnnn2Cc2cccs2)N2CCN(c3ccccc3)CC2)cc1OC (stereo unspecified) 11 nM
COC(=O)CNC(=O)c1ccc2c(c1)S(=O)(=O)c1ccccc1C2=O 6.7 nM
O=C(O)c1ccc(C(=O)c2ccccc2C(=O)O)cc1C(=O)O 3.2 nM
O=C(O)CSCNC(=O)CC12CC3CC(CC(C3)C1)C2 1.2 nM
COc1cc(C(=O)N(Cc2ccc(N(C)C)cc2)C2CCS(=O)(=O)C2)cc(OC)c1OC (stereo unspecified) 8.2 nM
O=S(=O)(/C=C/c1ccccc1)NCCc1ccccn1 23 nM
Fc1ccccc1C(c1nnnn1Cc1ccc2c(c1)OCO2)N1CCN(Cc2ccccc2)CC1 (stereo unspecified) 3.5 nM
Cc1cc(C)nc(SCc2nnc(SCC(=O)OC3CCCCC3)o2)n1 1 nM
Cc1csc(NC(=O)C2CCCN2C(=O)OCC(C)C)n1 (stereo unspecified) 15 nM
N=C(CC(=O)Nc1ccccn1)c1ccccc1 36 nM
Cc1oc(C)c(C(=O)NCCCC(=O)O)c1C(=O)NCCCC(=O)O 15 nM
Cc1c(O)c(Br)c(C)c(O)c1Br (tested in a mixture with another compound) 36 nM
O=C1c2ccccc2C(=O)N1CCCSc1ccccc1 1 nM
Cc1ccc(NC(=O)C2CCCN(S(=O)(=O)c3c(C)noc3C)C2)c(C)c1 (stereo unspecified) 5.9 nM
CCCNS(=O)(=O)c1ccc(CCC(=O)NCc2cccnc2)cc1 46 nM
Cn1c(=O)[nH]c(=O)c2c1nc(CN(Cc1ccccc1)Cc1ccccc1)n2CCN1CCOCC1 2 nM
CCn1c(=O)cc(SCC(=O)NCc2ccc3c(c2)OCO3)c2ccccc21 34 nM
CCc1cc2c(=O)c(-c3ccon3)c(N)oc2cc1OC 23 nM
N#Cc1cccc(NC(=O)CCC2CCCC2)c1 1 nM
Cc1nnc(SCc2ccc(C(=O)c3ccc(Cl)cc3)o2)n1-c1ccccc1 1.7 nM
Cn1c2ccccc2c2c(C(=O)N3CCN(c4ccc(F)cc4)CC3)cn(C3CCCC3)c(=O)c21 2.8 nM
CCn1c(Cc2ccccc2)nnc1SCc1nc2ccccc2c(=O)[nH]1 3.7 nM
CCCOc1ccc(-c2nc(N)n[nH]2)cc1 1 nM
Cc1nnc(SCC(=O)N2CCc3ccccc32)n1-c1ccccc1 30 nM
O=C(Nc1c[nH]c(=O)[nH]c1=O)Oc1ccccc1 1 nM
COC(=O)c1c(NC(=O)CSc2nncs2)sc2c1CCCCC2 57 nM
CCCCN(CCCC)C(=O)CCS(=O)(=O)c1ccc2c(c1)n(C)c(=O)c(=O)n2C 16 nM
COc1cc(NS(=O)(=O)c2ccc(NC(C)=O)cc2)cc(OC)c1 2 nM
COc1ccc(S(=O)(=O)N2CCN(c3ncnc4c(-c5ccccc5)nsc34)CC2)cc1 45 nM
C#CCN1C(=O)C(O)(CC(=O)c2cc(OC)ccc2OC)c2ccccc21 (stereo unspecified) 44 nM
COc1ccc2c(c1)C(C)=CC(C)(C)N2C(=O)CNCc1ccc2c(c1)OCO2 27 nM
CN(C)Cc1c(C#N)c2ccccc2n1C 1 nM
CN1CCCC(OC(=O)COc2ccc(Br)cc2)C1 (stereo unspecified) 2.1 nM
Fc1ccc2nc(Nc3nc4c(s3)CCCC4)sc2c1 34 nM
Cc1n[nH]c(C)c1S(=O)(=O)N1CCCC(C(=O)NCC2COc3ccccc3O2)C1 (stereo unspecified) 15 nM
CCON=C1C(C)(C)C(C)(C)C(C)(C)C1(C)C 1 nM
CC(C)c1ccc(N2CC(C(=O)Nc3nccs3)CC2=O)cc1 (stereo unspecified) 1 nM
Cc1nc(NC(=O)CCC(=O)O)sc1C(=O)N(C)C 1 nM
Cc1nc2ncnn2c(C)c1CCC(=O)N1CCN(C(=O)c2ccco2)CC1 1 nM
CN1CCc2c(sc3c2c(NCc2ccco2)nc2nnnn23)C1 1 nM
CCN(C(=O)CSc1ncn[nH]1)c1cccc2ccccc12 1 nM
Cc1nn(-c2ccccc2)c2sc(C(=O)N(Cc3ccco3)C(C)C(=O)NC(C)(C)C)cc12 (stereo unspecified) 1 nM
COc1ccc2c(c1)CCc1c(C(=O)Nc3c(C)n(C)n(-c4ccccc4)c3=O)noc1-2 1 nM
Cc1cc2ccccc2n2c(SCC(=O)N3CCN(C(=O)c4ccco4)CC3)nnc12 3.8 nM
CCSc1nc2c(c(=O)[nH]1)C(c1cccnc1)C(C(=O)OC(C)C)=C(C)N2 (stereo unspecified) 29 nM
